Where “and” joins values, the source holds several entries; their conditions need not be identical. Equal entries are not always repeated. Out of some 5,500 compounds screened, about 2,000 (36%) were called active. Inconclusive results (about 18%) are left out. Cut-off read from the data, not from the text of the source: active = normalized growth mostly below about 0.91 (no sharp cut-off); inconclusive = no clear call, values can overlap the other calls; inactive = mostly above about 0.92. The list shows a part of the results.
Experiment: chemical genetic growth profiling, strain panel (AID 1159580);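 note: tested at 20 µM; growth read once vehicle control cultures reached saturation at 30 °C; 1 = growth at the plate median or of vehicle wells; lower values mean less growth of the strain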
Details: S. cerevisiae deletion strains, growth OD

Measured: normalized growth

CCn1cc(C(=O)O)c(=O)c2cc(F)c(N3CCNCC3)nc21
inactive: locus YAL013W, strain DEP1, active compounds read low 1.01 | locus YAL021C, strain ccr4, active compounds read low 0.939 | locus YAL026C, strain drs2, active compounds read low 0.985 | locus YAL030W, strain snc1, active compounds read low 0.982 | locus YBL061C, strain skt5, active compounds read low 0.991 | locus YBR009C, strain hhf1, active compounds read low 0.992 | locus YBR021W, strain FUR4, active compounds read low 1.01 | locus YBR023C, strain chs3, active compounds read low 0.983 | locus YBR171W, strain sec66, active compounds read low 0.984 | locus YBR229C, strain ROT2, active compounds read low 1.01 | locus YBR231C, strain swc5, active compounds read low 0.998 | locus YBR279W, strain paf1, active compounds read low 0.982 | locus YCL011C, strain gbp2, active compounds read low 0.987 | locus YCL016C, strain dcc1, active compounds read low 0.986 | locus YCL029C, strain bik1, active compounds read low 1 | locus YCL061C, strain MRC1, active compounds read low 0.987 | locus YCL069W, strain vba3, active compounds read low 0.97 | locus YCR088W, strain abp1, active compounds read low 0.982 | locus YDL005C, strain med2, active compounds read low 0.978 | locus YDL035C, strain GPR1, active compounds read low 1.02 | locus YDL040C, strain nat1, active compounds read low 0.983 | locus YDL074C, strain BRE1, active compounds read low 1 | locus YDL101C, strain DUN1, active compounds read low 1.01 | locus YDL134C, strain PPH21, active compounds read low 1.03 | locus YDL185W, strain tfp1, active compounds read low 1.03 | locus YDL192W, strain arf1, active compounds read low 1.02 | locus YDR001C, strain nth1, active compounds read low 0.978 | locus YDR069C, strain doa4, active compounds read low 0.982 | locus YDR101C, strain arx1, active compounds read low 1 | locus YDR137W, strain rgp1, active compounds read low 0.939 | locus YDR159W, strain sac3, active compounds read low 0.962 | locus YDR162C, strain NBP2, active compounds read low 1.02 | locus YDR195W, strain ref2 0.97 | locus YDR297W, strain sur2, active compounds read low 0.971 | locus YDR318W, strain mcm21, active compounds read low 1.02 | locus YDR334W, strain swr1, active compounds read low 0.974 | locus YDR335W, strain msn5, active compounds read low 0.979 | locus YDR388W, active compounds read low 1.01 | locus YDR392W, strain spt3, active compounds read low 0.946 | locus YDR502C, strain sam2, active compounds read low 1.01 | locus YEL003W, strain gim4, active compounds read low 0.985 | locus YEL037C, strain rad23, active compounds read low 0.975 | locus YEL061C, strain CIN8 (second series), active compounds read low 0.979 | locus YEL061C, strain CIN8, active compounds read low 1.01 | locus YER015W, strain faa2, active compounds read low 0.982 | locus YER016W, strain bim1, active compounds read low 0.984 | locus YER110C, active compounds read low 1.02 | locus YER111C, strain swi4, active compounds read low 0.985 | locus YER155C, strain BEM2 (second series), active compounds read low 0.956 | locus YER155C, strain BEM2, active compounds read low 1.01 | locus YER167W, strain BCK2, active compounds read low 1.03 | locus YFR010W, strain ubp6, active compounds read low 0.984 | locus YGL078C, strain dbp3, active compounds read low 1.01 | locus YGL086W, strain mad1, active compounds read low 1.01 | locus YGL167C, strain pmr1, active compounds read low 0.976 | locus YGL173C, strain kem1, active compounds read low 0.98 | locus YGL227W, strain vid30, active compounds read low 0.987 | locus YGL240W, strain doc1, active compounds read low 0.975 | locus YGL248W, strain PDE1, active compounds read low 1.01 | locus YGL253W, strain hxk2, active compounds read low 0.994 | locus YGR135W, strain pre9, active compounds read low 1.03 | locus YGR252W, strain gcn5, active compounds read low 1.01 | locus YHR013C, strain ard1, active compounds read low 0.966 | locus YHR027C, strain rpn1, active compounds read low 0.994 | locus YHR030C, strain SLT2, active compounds read low 1.01 | locus YHR079C, strain IRE1 (second series), active compounds read low 1.01 | locus YHR079C, strain IRE1, active compounds read low 1.03 | locus YHR094C, strain hxt1, active compounds read low 1.02 | locus YHR129C, strain ARP1, active compounds read low 1.01 | locus YHR142W, strain chs7, active compounds read low 0.984 | locus YHR200W, strain rpn10, active compounds read low 1.01 | locus YIL066C, strain RNR3, active compounds read low 1.02 | locus YIL073C, strain SPO22, active compounds read low 1.08 | locus YIL125W, strain kgd1, active compounds read low 1.01 | locus YIR030C, strain dcg1, active compounds read low 1.01 | locus YJL092W, strain hpr5, active compounds read low 0.991 | locus YJL095W, strain BCK1 (second series), active compounds read low 0.985 | locus YJL095W, strain BCK1, active compounds read low 1 and 1.04 | locus YJL115W, strain asf1, active compounds read low 0.963 | locus YJL129C, strain trk1, active compounds read low 0.943 | locus YJL134W, strain LCB3, active compounds read low 1 | locus YJL154C, strain vps35, active compounds read low 0.961 | locus YJL164C, strain tpk1, active compounds read low 0.992 | locus YJL166W, strain qcr8, active compounds read low 0.981 | locus YJL168C, strain set2, active compounds read low 1.01 | locus YJL187C, strain SWE1 (second series), active compounds read low 1 | locus YJL187C, strain SWE1, active compounds read low 0.981 | locus YJR043C, strain POL32, active compounds read low 0.992

Source: PubChem BioAssay AID1159580 (chemical genetic matrix, 2015)
